Molecules are shown by their SMILES.

The target of the assay is Hexose transporter 1 (Plasmodium falciparum) (UniProt O97467). Put plainly: ST_JUDE_LEISH: Cytotoxicity at 2uM final concentration against transgenic Leishmania Mexicana promastigotes LmPfHT that are glucose transport deficient and complemented with the Plasmodium falciparum hexose transporter. Activity is measured by DNA content using SYBR green in vitro. It is filed as functional.
For `O=C(N/N=C/c1nc2ccccc2[nH]1)c1cccc([N+](=O)[O-])c1`, the inhibition was 1%.

Consider `COc1ccccc1-c1sccc1C(=O)NC1(c2cc(Cl)cc(Cl)c2)CCCC1`, for which the inhibition stood at 0.95%.

As for `CN(C)c1nc2cc(-n3cnc4cc(-c5ccc(Cl)cc5)sc4c3=O)ccc2n1CCCN1CCCCC1`, the inhibition came to 10.8%.

Take `CCCC(=O)Nc1ccc(Cl)c(NC(=O)COc2cc(C)ccc2C(C)C)c1`: the inhibition was 8.41%.

`CCCCC(NCC)c1ccc(OCCOc2ccc(C(CCCC)NCC)cc2)cc1` (centres undefined): the inhibition was 41.5%.

On to `Cc1nc2c(Nc3nc(-c4ccncc4)cs3)ncnc2n1-c1ccccc1Cl`, for which the inhibition is 38.8%.

`O=C(/C=C/c1ccc(Cl)c(Cl)c1)NCCCCCN1CCCC(C(=O)Nc2ccc(Cl)c(Cl)c2)C1` (centres undefined): the inhibition was -1.19%.

Consider `CN(C)CCNC(=O)c1ccc2c(c1)ncn2-c1cc(OCc2ccccc2C(F)(F)F)c(C(N)=O)s1.CN(C)CCNC(=O)c1ccc2ncn(-c3cc(OCc4ccccc4C(F)(F)F)c(C(N)=O)s3)c2c1`, for which the inhibition amounted to 1.7%.

Take `CCCOc1ccc(-c2nonc2NC(=O)c2cccc(OC)c2)cc1OCCC`: the inhibition worked out at 10.9%.

As to `N=C(NCCc1c[nH]c2ccccc12)NCc1ccccc1Cl`, the inhibition is -1.07%.

Turning to `CC(=O)Oc1c(Cl)c(C)nc(C)c1-c1ccc(Oc2ccc(OC(F)(F)F)cc2)cc1`, the inhibition stood at 3.09%.

For the compound `O=C(Nc1cccc(-c2nn3ccccc3c2-c2ccnc(Nc3ccc(C(=O)N4CCOCC4)cc3)n2)c1)c1c(F)cccc1F`, the inhibition is 7.72%.

For the compound `Cc1nc(O)c2c(ccc3ccc(CN(C)c4ccc(C(=O)N[C@@H](CCC(=O)O)C(=O)O)cc4)cc32)n1`, the inhibition was -0.69%.

On to `Cc1cc(C(F)(F)F)n2nc(C(=O)N(Cc3cncn3Cc3ccccc3F)CC3CC3)cc2n1`, for which the inhibition was -0.8%.

(Values after ChEMBL document CHEMBL3433997, “St. Jude Leishmania screening dataset” (2016).)
